Results from PubChem BioAssay (Tox21).
Results filed as inconclusive are left out. Entries that show only a call come without a potency. Calls of active or inactive are those of the source. Calls follow the shape of the dose curve; as a rule, active = well fitted cell-killing curve with a large enough effect in the repeat runs; inconclusive = weak or mixed curves, or effect the other way; inactive = flat fitted curve, though single readings scatter.

Assay: Nuclear factor erythroid 2-related factor 2/antioxidant responsive element (Nrf2/ARE) small molecule agonists: qHTS cell viability counter screen in human keratinocytes (AID 1919968); also: nearly all actives have a fitted effect of over 55% in size
Conditions: KeratinoSens HaCaT ARE cells viability, CellTiter-Fluor, 24 h; series mostly up to 92.4 µM
From the text: U.S. Tox21 Program National Center for Advancing Translational Sciences [NCATS] Division of Preclinical Innovation [DPI] U.S. Environmental Protection Agency [EPA] National Institutes of Environmental Health Sciences [NIEHS] National Toxicology Program [NTP] U.S. Food and Drug Administration [FDA] Tox21 Assay Overview: Oxidative stress has been implicated in the pathogenesis of a variety of diseases ranging from cancer to neurodegeneration. The antioxidant response element (ARE) signaling pathway plays an important role in the amelioration of oxidative stress. The KeratinoSens (Givaudan, Switzerland) is an in vitro test method which quantifies luciferase induction as a measure of activation of Keap1-Nrf2-antioxidationt/electrophile response element (ARE) dependant pathway in HaCaT human keratinocytes stably transfected with a selectable plasmid. The KeratinoSens assay is a cell-based assay with a reporter cell line to detect potential skin sensitizers by their ability to induce the Nrf2/ARE-response. The activation of the report gene under culture conditions can be detected by ONE-Glo Luciferase Assay System (Promega, Madison, WI). This cell line has been used to screen the Tox21 10K compound library to identify agonists that induce oxidative stress. The cytotoxicity of the Tox21 compound library against the KS-ARE cell line was tested in parallel by measuring the cell viability using CellTiter- Fluor assay system (Promega, Madison, WI) in the same wells.
Tox21 Assay Protocol Summary: HaCaT derived cell line KeratinoSens were dispensed at 1,500 cells/5uL/well in 1536-well white wall/solid bottom plates using a Multidrop Combi (ThermoFisher Scientific, Waltham, MA) dispenser. After the assay plates were incubated at 37 C/5% CO2 for 5 h, 23 nL of compounds dissolved in DMSO, positive controls or DMSO only was transferred to the assay plate by a pintool workstation (Kalypsys, San Diego, CA). The plates were incubated at 37 C/5% CO2 for 23 h, followed by addition of 1uL/well of CellTiter-Fluor reagent into the assay plates using a Flying Reagent Dispenser (Aurora Discovery, San Diego, CA) for cell viability readout that measures cytotoxicity. After 1 h incubation at 37 C/5% CO2 the fluorescence intensity was measured using a ViewLux (PerkinElmer, Shelton, CT) plate reader.
Potency is read from the fitted curve at half-maximal effect.

Row | Structure (SMILES) | Potency
1 | O=C(Nc1ccccc1)Nc1cnns1 | inactive
2 | CS(=O)(=O)c1ccc(C(=O)C2C(=O)CCCC2=O)c([N+](=O)[O-])c1 | inactive
3 | CC(Cc1ccccc1)N(C)Cc1ccco1 (stereo not given) | inactive
4 | CC(Cc1ccccc1)NCCCCl (stereo not given) | inactive
5 | CCCSP(=S)(OCC)Oc1ccc(SC)cc1 (stereo not given) | inactive
6 | CCCSP(=S)(OCC)Oc1ccc(Cl)cc1Cl (stereo not given) | inactive
7 | O=C(Cc1ccccc1)OCCc1ccccc1 | inactive
8 | CCCC(Cn1cncn1)c1ccc(Cl)cc1Cl (stereo not given) | inactive
9 | CC(C)C(=O)Cl | inactive
10 | O=C1c2ccccc2C(=O)C1C(=O)C(c1ccccc1)c1ccc(Cl)cc1 (stereo not given) | 15.4 µM (active)
11 | CNC(=O)CSP(=O)(OC)OC | inactive
12 | CC(C)[C@H](C(=O)O[C@H](C#N)c1cccc(Oc2ccccc2)c1)c1ccc(Cl)cc1 | inactive
13 | CC(C)(C)c1cc([N+](=O)[O-])cc([N+](=O)[O-])c1O | 13.6 µM (active)
14 | COP(=S)(Oc1cc(Cl)c(Br)cc1Cl)c1ccccc1 (stereo not given) | inactive
15 | CCOP(=S)(OCC)SCSCC | inactive
16 | Oc1ccc2c3c1O[C@H]1[C@@H](O)C=C[C@H]4[C@@H](C2)NCC[C@@]341 | inactive
17 | CCSCc1ccccc1OC(=O)NC | inactive
18 | CC(=O)NNc1ccccc1 | inactive
19 | CN(C)CCc1c[nH]c2ccc(O)cc12 | inactive
20 | CC1NCCOC1c1ccccc1 (stereo not given) | inactive

Row | Structure (SMILES) | Potency
21 | NC(=O)C(Cl)(Cl)Cl | inactive
22 | CC(C)N(C(=O)COc1nnc(C(F)(F)F)s1)c1ccc(F)cc1 | inactive
23 | O.O.O.O.O.O.O.O=S(=O)([O-])[O-].[Co+2] | inactive
24 | CCC(OC(C)=O)C(CC(C)NC)(c1ccccc1)c1ccccc1 (stereo not given) | 54.9 µM (active)
25 | CCNc1nc(Cl)nc(NC(C)(C)C)n1 | inactive
26 | O=C(NC(=O)c1c(F)cccc1F)Nc1ccc(Oc2ccc(C(F)(F)F)cc2Cl)cc1F | inactive
27 | O=CNC(N1CCN(C(NC=O)C(Cl)(Cl)Cl)CC1)C(Cl)(Cl)Cl (stereo not given) | inactive
28 | COC(=O)/C=C(\C)OP(=O)(OC)OC | inactive
29 | O=S(=O)(Cl)c1ccccc1 | inactive
30 | O=[N+]([O-])c1cccc2cccc([N+](=O)[O-])c12 | inactive
31 | O=C(Nc1ccccc1-c1ccc(Cl)cc1)c1cccnc1Cl | inactive
32 | C[N+](C)(C)CCCl | inactive
33 | CCCSP(=O)(OCC)Oc1ccc(Br)cc1Cl (stereo not given) | inactive
34 | O=C1OC(c2ccc(O)c(S(=O)(=O)O)c2)(c2ccc(O)c(S(=O)(=O)O)c2)c2c(Br)c(Br)c(Br)c(Br)c21 | inactive
35 | C=CC(=O)NCNC(=O)C=C | inactive
36 | CC1CCCC1 | inactive
37 | CC(C)Oc1cccc(NC(=O)c2ccccc2C(F)(F)F)c1 | inactive
38 | Clc1ccc2ccccc2c1 | inactive
39 | CNC(=O)O/N=C(\C)SC | inactive
40 | Clc1cc(Cl)c(Cl)c(Cl)c1 | inactive
